The values that follow come from PubChem BioAssay (NCI).

Structures are written as SMILES. Compounds without any hit were thinned out: in the full panel of roughly 83,000, 20% have a hit.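 Note: values are percent growth. 100 is the growth of untreated cells, values between 100 and 0 indicate rising inhibition; between -100 and 0 indicates cell death.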 Values without a mark were called inactive. Activity calls are given as the source filed them. How the source made its calls: active means growth percent below 10; inactive means the rest.

Among the test systems are SR leukemia; RPMI-8226 leukemia; OVCAR-8 ovarian; OVCAR-5 ovarian; OVCAR-4 ovarian; SK-OV-3 ovarian; IGROV1 ovarian; OVCAR-3 ovarian; HS 578T breast; NCI/ADR-RES ovarian; T-47D breast; BT-549 breast; MDA-MB-435 melanoma; SW-620 colon; MCF7 breast; HCT-116 colon; HCC-2998 colon; KM12 colon.
Test in all cases: NCI-60 one-dose screen, 48 h (100 = growth as untreated, 0 = no growth, -100 = all killed)
Holding throughout (settings): 10 µM unless noted

Turning to `CN1CCCCC1CCN1c2ccccc2Sc2ccc(Cl)cc21` (centres undefined), the growth in the assay with SR leukemia was -22.5% (active); in the assay with RPMI-8226 leukemia it was 56.5%; in the assay on OVCAR-8 ovarian it was 63%; in the assay with OVCAR-5 ovarian it was 91.8%; in the assay on OVCAR-4 ovarian it was 57.1%; in the assay with SK-OV-3 ovarian, 59.1%. Also, the growth is 45.5% in the assay with IGROV1 ovarian; 81.6% with OVCAR-3 ovarian; 72.5% with HS 578T breast; 72.9% with NCI/ADR-RES ovarian; 71.1% in the assay with T-47D breast; 73.8% in the assay on BT-549 breast. For the same molecule, the growth with MDA-MB-435 melanoma is 27%; in the assay on SW-620 colon, 73.4%; in the assay with MCF7 breast, 21.6%; with HCT-116 colon it was 30.6%; in the assay with HCC-2998 colon it was 61.1%; in the assay on KM12 colon it was 60%.

For `C=C1CC[C@@H]2[C@](C)(COC(C)=O)[C@H](OC(C)=O)CC[C@@]2(C)[C@@H]1CC(NCc1ccc(F)cc1)C1=CCOC1=O` (some centres undefined), the growth was 7.69% (active) with SR leukemia; 1.27% (active) in the assay with RPMI-8226 leukemia; 18.6% in the assay on OVCAR-8 ovarian; 99% with OVCAR-5 ovarian; 30.9% in the assay on OVCAR-4 ovarian; 94.3% in the assay with SK-OV-3 ovarian. In addition, the growth in the assay with IGROV1 ovarian was 48.3%; with OVCAR-3 ovarian, 23.7%; in the assay with HS 578T breast it was 72.5%; in the assay on NCI/ADR-RES ovarian, 28.3%; in the assay on T-47D breast, 26.6%; in the assay on BT-549 breast, 28.7%. Also, the growth with MDA-MB-435 melanoma was 32.7%; with SW-620 colon, 32%; with MCF7 breast, 16.6%; in the assay with HCT-116 colon, 33.7%; in the assay on HCC-2998 colon, 89.3%; with KM12 colon, 46.5%.

Turning to `CC(=O)Nc1ccc2c(c1)c(NC(C)=O)nn2C(=O)Nc1ccc(Cc2ccccc2)cc1`, the growth was 98.7% with SR leukemia; 88.8% in the assay with RPMI-8226 leukemia; 71.8% in the assay on OVCAR-8 ovarian; 67.1% in the assay with OVCAR-5 ovarian; 89.4% with OVCAR-4 ovarian; 67.3% with SK-OV-3 ovarian. Also, the growth with IGROV1 ovarian was 83.2%; with OVCAR-3 ovarian, 84.4%; in the assay with HS 578T breast, 56.9%; in the assay on NCI/ADR-RES ovarian, 89.4%; with T-47D breast, 82.5%; with BT-549 breast, 43%. Further, the growth in the assay on MDA-MB-435 melanoma was 82.2%; in the assay on SW-620 colon, 102%; in the assay with MCF7 breast it was 89.6%; in the assay on HCT-116 colon, 61%; with HCC-2998 colon, 78.8%; in the assay with KM12 colon, 85.9%.

`COc1ccccc1/C=C(/C(=O)c1ccccc1)c1ccccc1`: the growth was 94.7% with SR leukemia; 96.9% in the assay with RPMI-8226 leukemia; 87.7% with OVCAR-8 ovarian; 128% in the assay on OVCAR-5 ovarian; 94.2% with OVCAR-4 ovarian; 103% in the assay with SK-OV-3 ovarian. For the same molecule, the growth with IGROV1 ovarian is 96.7%; in the assay on OVCAR-3 ovarian, 102%; in the assay with HS 578T breast, 100%; with NCI/ADR-RES ovarian it was 92.1%; in the assay with T-47D breast it was 103%; in the assay with BT-549 breast it was 92.4%. For the same molecule, the growth in the assay on MDA-MB-435 melanoma is 107%; with SW-620 colon, 101%; in the assay with MCF7 breast it was 110%; in the assay on HCT-116 colon, 83.5%; in the assay with HCC-2998 colon, 107%; in the assay on KM12 colon, 98.1%.

On to `COc1ccc(/C=C2\CN(C(=O)CCN3CCC(=NO)CC3)C/C(=C\c3ccc(OC)cc3)C2=O)cc1`, for which the growth is 2.16% (active) in the assay with SR leukemia; -11.1% (active) with RPMI-8226 leukemia; 19.6% with OVCAR-8 ovarian; -4.94% (active) in the assay on OVCAR-5 ovarian; 28.2% in the assay with OVCAR-4 ovarian; 68% in the assay on SK-OV-3 ovarian. The growth is -14.1% (active) with IGROV1 ovarian; 6.9% (active) in the assay with OVCAR-3 ovarian; 6.95% (active) in the assay with HS 578T breast; 11.3% with NCI/ADR-RES ovarian; 23.3% in the assay on T-47D breast; 15.2% in the assay on BT-549 breast. The growth was -61.4% (active) with MDA-MB-435 melanoma; -39.3% (active) in the assay with SW-620 colon; -0.32% (active) in the assay with MCF7 breast; -31.8% (active) in the assay with HCT-116 colon; -89.5% (active) in the assay on HCC-2998 colon; -59.6% (active) in the assay with KM12 colon.

For the molecule `C#Cc1nc(Nc2cc(C)[nH]n2)c2ccccc2n1`, the growth in the assay with SR leukemia was 3.84% (active); in the assay with RPMI-8226 leukemia, -16.5% (active); in the assay with OVCAR-8 ovarian, -19.2% (active); with OVCAR-5 ovarian, -28.5% (active); with OVCAR-4 ovarian, -55.2% (active); with SK-OV-3 ovarian, 21.1%. The growth in the assay on IGROV1 ovarian was -62.7% (active); in the assay with OVCAR-3 ovarian, -71% (active); in the assay with HS 578T breast it was -1.95% (active); in the assay on NCI/ADR-RES ovarian it was 9.77% (active); in the assay with T-47D breast, -36.8% (active); in the assay on BT-549 breast it was -34.9% (active). In addition, the growth with MDA-MB-435 melanoma was -75.5% (active); in the assay on SW-620 colon, -25.6% (active); in the assay with MCF7 breast it was -25.8% (active); with HCT-116 colon it was -12.7% (active); with HCC-2998 colon, -91% (active); in the assay with KM12 colon it was -73.1% (active).

For `CCOC(=S)SCc1ccc(Cl)cc1`, the growth is 80.2% in the assay with SR leukemia; 108% with RPMI-8226 leukemia; 101% in the assay on OVCAR-8 ovarian; 95.6% with OVCAR-5 ovarian; 95.6% in the assay with OVCAR-4 ovarian; 150% with SK-OV-3 ovarian. Moreover, the growth in the assay with IGROV1 ovarian was 104%; with OVCAR-3 ovarian, 94.4%; with HS 578T breast, 107%; with NCI/ADR-RES ovarian, 105%; in the assay with T-47D breast it was 120%; with BT-549 breast, 96.3%. Also, the growth is 101% in the assay on MDA-MB-435 melanoma; 101% in the assay on SW-620 colon; 103% with MCF7 breast; 92.3% in the assay with HCT-116 colon; 131% with HCC-2998 colon; 108% in the assay on KM12 colon.

With `CC#Cc1nc2ccccc2c(=O)[nH]1`, the growth with SR leukemia was 39.4%; in the assay on RPMI-8226 leukemia, 2.5% (active); in the assay with OVCAR-8 ovarian it was 42%; with OVCAR-5 ovarian, 76.4%; with OVCAR-4 ovarian, 18.4%; in the assay with SK-OV-3 ovarian, 112%. Besides, the growth is 14% in the assay with IGROV1 ovarian; 4.22% (active) in the assay on OVCAR-3 ovarian; 58.7% with HS 578T breast; 55% in the assay with NCI/ADR-RES ovarian; 67.3% in the assay with T-47D breast; 20.4% with BT-549 breast. Also, the growth with MDA-MB-435 melanoma is 25.6%; with SW-620 colon, 40.8%; with MCF7 breast, 23.5%; with HCT-116 colon, 41.1%; in the assay with HCC-2998 colon it was 13.7%; in the assay with KM12 colon, 41.1%.
